The results in this text go back to PubChem BioAssay AID651949 (Broad Institute, 2012).

Potency and affinity values are given separately. Calls of active or inactive are those of the source.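 Rule for the calls: active = compounds lowering cell ATP signal whose fitted half-maximal concentration is at most twice the top tested dose; inconclusive = flat curve with 30 to 70% signal loss, or poor fit; inactive = the rest.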

The assay in a line: viability loss in HEK293T cells – cell-based, CellTiter-Glo luminescence, dry powder, set 6, cytotoxicity control, dose response (AID 651949). The note with it: CellTiter-Glo ATP luminescence, 48 h; series mostly up to 26 µM.
For `c1ccc(CSc2nnc(-c3ccco3)o2)cc1`, the outcome was inactive.

`CS(=O)(=O)c1ccccc1-c1nnc(SCc2ccccc2)o1`: the molecule was called inactive.

With `FC(F)(F)c1ccc(CSc2nnc(-c3ccccc3)o2)cc1`, the outcome was inactive.

On to `FC(F)(F)c1ccccc1-c1nnc(SCc2ccccc2)o1`, for which the molecule was classed as inactive.

As for `FC(F)(F)c1cccc(CSc2nnc(-c3ccccc3)o2)c1`, the outcome was inactive.

Take `c1ccc(Sc2nnc(-c3ccccc3)o2)cc1`: the result was inactive.

In the case of `CS(=O)(=O)c1cccc(CSc2nnc(-c3ccccc3)o2)c1`, the molecule was classed as inactive.

Take `Fc1ccc(-c2nnc(SCc3ccccc3)o2)cc1`: the molecule was classed as inactive.

Turning to `c1ccc(Cn2cc(CSc3nnc(-c4ccccc4)o3)nn2)cc1`, the outcome was inactive.

For the molecule `Brc1ccc(CSc2nnc(-c3ccccc3)o2)cc1`, the outcome was inactive.

Turning to `c1ccc(-c2nnc(SCc3ccccn3)o2)cc1`, the outcome was inactive.

As for `COc1ccccc1CSc1nnc(-c2ccccc2)o1`, the molecule was called inactive.

Regarding `c1ccc(-c2nnc(SCc3ccncc3)o2)cc1`, the result was inactive.

As for `Clc1ccc(-c2nnc(SCc3cn(Cc4ccccc4)nn3)o2)cc1`, the outcome was inactive.

With `FC1(F)CCN(CCSc2nnc(-c3ccccc3)o2)CC1`, the result was inactive.

Regarding `N#Cc1ccc(-c2nnc(SCc3ccccc3)o2)cc1`, the call was inactive.

As to `c1ccc(CSc2nnc(-c3cscn3)o2)cc1`, the molecule was called inactive.
